From PubChem BioAssay (EPA / NIEHS)
Results filed as inconclusive are left out. Calls of active or inactive are those of the source. The calls were made as follows: active = hit-call score of the fitted dose curve at least 0.9, where 1 is the maximum; inconclusive = response in the unintended direction; inactive = score below 0.9.

test: ACEA_ER_AUC_viability: ACEA Biosciences xCELLigence Real-Time Cell Analysis on Estrogen Receptor Agonism for Viability (AID 2283782);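 also: continuous compound exposure with impedance area under curve over 80 h; hit means loss of impedance signal meaning reduced cell growth or viability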
How it was run: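 T47D cells preconditioned in phenol red-free RPMI with charcoal-stripped FBS, then dosed with 8-point 1:4 series from 100 uM (up to 0.5% DMSO). Impedance monitored up to ~80 h; area-under-curve loss versus DMSO taken as viability.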

Structure (SMILES)	AC50	outcome
CCOC(=O)CC(=O)c1ccccc1	50 µM (active)	
COC(=O)c1ccccc1C		inactive
CC(C)(O)Cc1ccccc1	27.5 µM (active)	
CC(C)c1cccc(C(C)C)c1N		inactive
CCCCCCCCCCCC(=O)OCC		inactive
CCCCCCO		inactive
CC(=O)OCCc1ccccc1		inactive
CCCC=C(C=O)CC		inactive
N#CC1(N)CCCCC1		inactive
CCCCCCCCCCCCCc1ccccc1		inactive
CO[Si](C)(C)OC		inactive
COc1ccc(C(=O)/C(Br)=C\C(=O)O)cc1	29.2 µM (active)	
O=C(Nc1ccccc1)c1cc(Cl)ccc1O	82.1 µM (active)	
N=C1C=CC(=C(c2ccc(N)cc2)c2ccc(N)cc2)C=C1	34.5 µM (active)	
O=C(OCc1ccccc1)c1ccc(O)cc1	82.6 µM (active)	
CC(C)CCOCc1ccccc1		inactive
CCC1(C)C(=O)N(Cl)C(=O)N1Cl (centres undefined)	81.4 µM (active)	
CCOB(OCC)OCC		inactive
Nc1cccc(N)n1		inactive
CCc1cccc(CC)c1		inactive
CCCCCCCCCCCCc1ccc(O)cc1	20 µM (active)	
Cc1cc(C)n(CO)n1		inactive
CO[Si](CCCS)(OC)OC		inactive
CC(CC(C)C)=NO		inactive
CC(C)=NNC(N)=S	82.4 µM (active)	
CC(C)c1cc(C(C)C)cc(C(C)C)c1		inactive
CC1=CC(C)C(C=O)CC1 (centres undefined)		inactive
CC(C)c1ccc(O)c(C(C)C)c1	79.4 µM (active)	
O=S(=O)(O)c1ccc(Nc2nc(Nc3ccc(C=Cc4ccc(Nc5nc(Nc6ccc(S(=O)(=O)O)cc6)nc(N(CCO)CCO)n5)cc4S(=O)(=O)O)c(S(=O)(=O)O)c3)nc(N(CCO)CCO)n2)cc1		inactive
